Several values for one entry are separate records, joined by “and”; a condition that tells them apart may be missing. Identical values can stand only once. More than one record can exist for a structure, and the calls need not agree. Activity calls are given as the source filed them. The calls were made as follows: active = hit-call score of the fitted dose curve at least 0.9, where 1 is the maximum; inactive = score below 0.9.
read-out: Interleukin-8 (IL8), CXCL8 (gene 3576); assay: BSK_CASM3C_IL8: BioMAP Diversity Plus: CASM3C Assay for Interleukin-8 (IL8) Biomarker Activity (AID 2283042); conditions: primary human coronary artery smooth muscle cells; actives raise or lower the signal;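 also: IL-8 protein level quantified by ELISA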

Compound	outcome	AC50
CCn1c2ccccc2c2cc(N)ccc21	inactive	
Cc1ccc(Nc2ccc(O)c3c2C(=O)c2ccccc2C3=O)cc1	inactive	
Cc1ccc(O)c(C(C)(C)C)c1	inactive	
CCCCCCCCCCCCCCCCCC(=O)OCC(CC)CCCC (stereo not drawn)	inactive	
CCCCC(CC)COCCC#N (stereo not drawn)	inactive	
C[C@H]1C[C@@H]2[C@H]([C@@H](O)C[C@@]3(C)[C@H]2CC[C@]3(O)C(=O)CO)[C@@]2(C)C=CC(=O)C=C12		471 nM (active) and 1.18 µM (active)
O=P(c1ccccc1)(c1ccccc1)c1ccccc1	inactive	
CC(C)Oc1ccccc1O	inactive	
CC(=O)/C=C/C1=C(C)CCCC1(C)C	inactive	
CC[Si](OC(C)=O)(OC(C)=O)OC(C)=O	inactive	
CNC[C@H](O)c1cccc(O)c1	inactive	
O=[N+]([O-])c1cc(C(F)(F)F)ccc1Cl	inactive	
CCCCCCCCCC=O	inactive	
COc1cc(C=O)ccc1OC(=O)C(C)C	inactive	
Nc1cc([N+](=O)[O-])ccc1O	inactive	
CCc1c(C)cc(N)c(CC)c1N	inactive	
C=C(C)C(=O)O[C@H]1C[C@@H]2CC[C@@]1(C)C2(C)C		22.3 µM (active)
CC(=O)O[C@]1(C(C)=O)CC[C@H]2[C@@H]3C[C@H](C)C4=CC(=O)CC[C@]4(C)[C@H]3CC[C@@]21C		0.0082 µM (active)
CC1COc2ccccc2N1C(=O)C(Cl)Cl (stereo not drawn)	inactive	
CC(C)(COC(=O)c1ccccc1)COC(=O)c1ccccc1	inactive	
CC(C)c1ccc(C(C)C)cc1	inactive	
CCC(=O)OCc1ccccc1	inactive	
CC(=O)OCCC(C)CC(C)(C)C (stereo not drawn)	inactive	
CC1CCC(C(C)CS)CC1S (stereo not drawn)		20 µM (active)
CC(=O)[C@H]1CC[C@H]2[C@@H]3CC=C4C[C@@H](O)CC[C@]4(C)[C@H]3CC[C@]12C	inactive	

read-out: Human Leukocyte Antigen - DR isotype (HLADR), HLA-DRA (gene 3122); assay: BSK_CASM3C_HLADR: BioMAP Diversity Plus: CASM3C Assay for Human Leukocyte Antigen - DR isotype (HLADR) Biomarker Activity (AID 2283043); conditions: primary human coronary artery smooth muscle cells; actives raise or lower the signal;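 also: cell-surface HLA-DR protein level quantified by ELISA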

Compound	outcome	AC50
CCn1c2ccccc2c2cc(N)ccc21	inactive	
Cc1ccc(Nc2ccc(O)c3c2C(=O)c2ccccc2C3=O)cc1	inactive	
Cc1ccc(O)c(C(C)(C)C)c1		26.8 µM (active)
CCCCCCCCCCCCCCCCCC(=O)OCC(CC)CCCC (stereo not drawn)	inactive	
CCCCC(CC)COCCC#N (stereo not drawn)	inactive	
C[C@H]1C[C@@H]2[C@H]([C@@H](O)C[C@@]3(C)[C@H]2CC[C@]3(O)C(=O)CO)[C@@]2(C)C=CC(=O)C=C12	inactive	
O=P(c1ccccc1)(c1ccccc1)c1ccccc1	inactive	
CC(C)Oc1ccccc1O	inactive	
CC(=O)/C=C/C1=C(C)CCCC1(C)C	inactive	
CC[Si](OC(C)=O)(OC(C)=O)OC(C)=O	inactive	
CNC[C@H](O)c1cccc(O)c1	inactive	
O=[N+]([O-])c1cc(C(F)(F)F)ccc1Cl	inactive	
CCCCCCCCCC=O	inactive	
COc1cc(C=O)ccc1OC(=O)C(C)C	inactive	
Nc1cc([N+](=O)[O-])ccc1O	inactive	11.8 µM (active)
CCc1c(C)cc(N)c(CC)c1N	inactive	
C=C(C)C(=O)O[C@H]1C[C@@H]2CC[C@@]1(C)C2(C)C		8.32 µM (active)
CC(=O)O[C@]1(C(C)=O)CC[C@H]2[C@@H]3C[C@H](C)C4=CC(=O)CC[C@]4(C)[C@H]3CC[C@@]21C	inactive	
CC1COc2ccccc2N1C(=O)C(Cl)Cl (stereo not drawn)		2.96 µM (active)
CC(C)(COC(=O)c1ccccc1)COC(=O)c1ccccc1	inactive	
CC(C)c1ccc(C(C)C)cc1		25.9 µM (active)
CCC(=O)OCc1ccccc1	inactive	
CC(=O)OCCC(C)CC(C)(C)C (stereo not drawn)	inactive	5 µM (active)
CC1CCC(C(C)CS)CC1S (stereo not drawn)		35.8 µM (active)
CC(=O)[C@H]1CC[C@H]2[C@@H]3CC=C4C[C@@H](O)CC[C@]4(C)[C@H]3CC[C@]12C	inactive	

read-out: Macrophage colony-stimulating factor (MCSF), CSF1 (gene 1435); assay: BSK_CASM3C_MCSF: BioMAP Diversity Plus: CASM3C Assay for Macrophage colony-stimulating factor (MCSF) Biomarker Activity (AID 2283044); conditions: primary human coronary artery smooth muscle cells; actives raise or lower the signal;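 also: M-CSF protein amount quantified by ELISA after 24 h exposure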

Compound	AC50	outcome
CCn1c2ccccc2c2cc(N)ccc21	0.426 µM (active)	
Cc1ccc(Nc2ccc(O)c3c2C(=O)c2ccccc2C3=O)cc1		inactive
Cc1ccc(O)c(C(C)(C)C)c1		inactive
CCCCCCCCCCCCCCCCCC(=O)OCC(CC)CCCC (stereo not drawn)		inactive
CCCCC(CC)COCCC#N (stereo not drawn)		inactive
C[C@H]1C[C@@H]2[C@H]([C@@H](O)C[C@@]3(C)[C@H]2CC[C@]3(O)C(=O)CO)[C@@]2(C)C=CC(=O)C=C12	0.15 µM (active)	
O=P(c1ccccc1)(c1ccccc1)c1ccccc1		inactive
CC(C)Oc1ccccc1O		inactive
CC(=O)/C=C/C1=C(C)CCCC1(C)C		inactive
CC[Si](OC(C)=O)(OC(C)=O)OC(C)=O		inactive
CNC[C@H](O)c1cccc(O)c1		inactive
O=[N+]([O-])c1cc(C(F)(F)F)ccc1Cl		inactive
CCCCCCCCCC=O		inactive
COc1cc(C=O)ccc1OC(=O)C(C)C	2.86 µM (active)	inactive
Nc1cc([N+](=O)[O-])ccc1O		inactive
CCc1c(C)cc(N)c(CC)c1N		inactive
C=C(C)C(=O)O[C@H]1C[C@@H]2CC[C@@]1(C)C2(C)C	7.53 µM (active)	
CC(=O)O[C@]1(C(C)=O)CC[C@H]2[C@@H]3C[C@H](C)C4=CC(=O)CC[C@]4(C)[C@H]3CC[C@@]21C		inactive
CC1COc2ccccc2N1C(=O)C(Cl)Cl (stereo not drawn)	0.0828 µM (active)	
CC(C)(COC(=O)c1ccccc1)COC(=O)c1ccccc1		inactive
CC(C)c1ccc(C(C)C)cc1	32.4 µM (active)	
CCC(=O)OCc1ccccc1		inactive
CC(=O)OCCC(C)CC(C)(C)C (stereo not drawn)		inactive
CC1CCC(C(C)CS)CC1S (stereo not drawn)	22.3 µM (active)	
CC(=O)[C@H]1CC[C@H]2[C@@H]3CC=C4C[C@@H](O)CC[C@]4(C)[C@H]3CC[C@]12C		inactive
